Source: PubChem BioAssay (National Center for Advancing Translational Sciences (NCATS))
Six1-Eya2 inh – inhibitors of human Six1/Eya2 interaction. Q15475+O00167. AlphaScreen GST-Six1/His-Eya2 binding, biochemical; stronger effect = lower value. activity change, % (no concentration beside the values). 0.56% of 360,000 active. AID 651725; in the data active = activity change below about -65%; inconclusive = mostly about -30% to -63%; note: % is set by controls: 0 for no effect and ±100 for the full control effect
Target sequence (O00167 whole entry, looked up): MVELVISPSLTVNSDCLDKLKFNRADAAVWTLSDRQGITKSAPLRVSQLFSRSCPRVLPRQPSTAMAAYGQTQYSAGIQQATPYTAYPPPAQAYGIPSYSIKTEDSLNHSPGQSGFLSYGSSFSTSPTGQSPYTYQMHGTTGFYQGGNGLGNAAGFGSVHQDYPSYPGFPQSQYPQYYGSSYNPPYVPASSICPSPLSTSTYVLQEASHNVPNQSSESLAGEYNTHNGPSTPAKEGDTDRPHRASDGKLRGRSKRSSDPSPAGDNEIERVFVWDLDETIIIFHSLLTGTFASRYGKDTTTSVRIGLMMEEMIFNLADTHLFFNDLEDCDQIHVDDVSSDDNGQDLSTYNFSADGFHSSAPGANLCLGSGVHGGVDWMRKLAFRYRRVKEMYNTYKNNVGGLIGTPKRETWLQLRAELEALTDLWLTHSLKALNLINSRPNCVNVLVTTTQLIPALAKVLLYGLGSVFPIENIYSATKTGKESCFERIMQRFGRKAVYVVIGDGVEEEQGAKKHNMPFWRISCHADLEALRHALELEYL
Target sequence (Q15475 whole entry, looked up): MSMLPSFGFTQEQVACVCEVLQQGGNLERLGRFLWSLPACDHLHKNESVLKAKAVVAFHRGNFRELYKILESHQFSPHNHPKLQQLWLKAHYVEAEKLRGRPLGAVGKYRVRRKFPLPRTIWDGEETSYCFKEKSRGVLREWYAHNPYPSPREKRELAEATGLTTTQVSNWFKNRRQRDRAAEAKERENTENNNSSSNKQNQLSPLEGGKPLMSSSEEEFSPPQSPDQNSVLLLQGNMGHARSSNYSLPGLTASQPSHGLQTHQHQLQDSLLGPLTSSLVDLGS
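Compounds are tested against tagged Six1 and Eya2 proteins bridged by glutathione donor and nickel acceptor beads; after a one-hour incubation at 37 °C without light, AlphaScreen emission is recorded.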
G9a inh – inhibitors of human histone lysine methyltransferase G9a; Q96KQ7; G9a H3K9 monomethylation, AlphaScreen, 2 h; Potency, µM (titrated, usually from 102 µM), inactives show at the highest dose activity, negative = inhibition, usual class: inhibitors; 8.8% of 350,000 active; note: potency is the fitted concentration of half-maximal effect; % is set by controls: 0 for no effect and ±100 for the full control effect; nearly all actives have a fitted effect of over 75% in size
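AlphaScreen read-out: biotin-H3K9 peptide (500 nM) methylation by 20 nM enzyme with 20 uM SAM, 2 h at room temperature after 15 min compound preincubation; anti-monomethyl H3K9 antibody plus donor/acceptor beads, 10 min dark.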
HP1b chromo inh – inhibitors of HP1-beta chromodomain binding to methylated histone tails; AlphaScreen HP1-beta / biotin-H3K9me3 peptide binding; Potency, µM (titrated, usually from 114 µM), inactives show at the highest dose activity change, negative = inhibition, hits mostly inhibitors; 0.56% of 390,000 active; AID 540317; note: potency is the fitted concentration of half-maximal effect; nearly all actives have a fitted effect of over 70% in size
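AlphaScreen: HP1-beta (50 nM) preformed 30 min with biotin-H3(1-18)K9me3 peptide (50 nM) in PBS pH 7.4, 0.01% Tween-20. Compound added for 30 min at RT, then streptavidin donor/nickel chelate acceptor beads (10 ug/mL) for 30 min.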
BAZ2B inh – inhibitors of human BAZ2B bromodomain; Q9UIF8; AlphaScreen BAZ2B-H3K14Ac peptide displacement; Potency, µM (highest dose often 114 µM), without a hit: top-dose activity change, negative = inhibition, hits mostly inhibitors; 4.4% of 360,000 active; AID 504333; note: potency is the fitted concentration of half-maximal effect; % is set by controls: 0 for no effect and ±100 for the full control effect; nearly all actives have a fitted effect of over 60% in size
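AlphaScreen luminescence quantifies BAZ2B engagement of H3K14Ac peptide; the protein and biotinylated peptide are both at 50 nM final, buffer PBS pH 7.4 with 0.01% Tween-20, all steps at room temperature.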
JMJD2A Tudor inh – inhibitors of human JMJD2A Tudor domain; Potency, µM (series often up to 114 µM), inactives show top-dose activity change, negative = inhibition, hits mostly inhibitors; 4.4% of 390,000 active; O75164; AlphaScreen JMJD2A-Tudor / H3K4me3 peptide binding; note: potency is the fitted concentration of half-maximal effect; % is set by controls: 0 for no effect and ±100 for the full control effect; nearly all actives have a fitted effect of over 50% in size
CtBP-E1A blk – blocks the CtBP interaction with E1A | AlphaScreen GST-E1A/His-CtBP binding, 1536-well; stronger effect = lower value | activity change, % (concentration not given with the values) | 0.49% of 340,000 active | AID 651724; in the data active = activity change below about -65%; inconclusive = mostly about -30% to -63%; note: % is set by controls: 0 for no effect and ±100 for the full control effect
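Steps: dispense buffer (Tris pH 8.0, NaCl 300 mM, TCEP 1 mM, BSA, Tween 20); add 5X protein mix (GST-E1A, His-CtBP, 125 nM each); pin 23 nL compound; 2 h at 37 °C, dark; add 5X beads (50 ug/mL); 1 h; read.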
Starred values were filed as active, the others as inactive; ! = not active in a repeat; [ ] = remark or other dose. In the library only some 10% were active in any assay of this set; here they are far more common. Unless noted, calls come from the whole dose curve; as a rule, active = well fitted inhibition curve with a large enough effect; inconclusive = small, poorly fitted or top-dose-only effect; inactive = no such curve, though single readings can be large or run the other way.

How did Nc1sccc1C(=O)c1ccccc1 do in these assays?
Six1-Eya2 inh: -3; G9a inh: 45µM*; HP1b chromo inh: -15%; BAZ2B inh: -9%; JMJD2A Tudor inh: -36%; CtBP-E1A blk: -1

What do the screens show for `CCCc1cnc2c(c1SCC(=O)Nc1ccccc1OCC)c(=O)n(C)c(=O)n2C`?
G9a inh: 7%[59 µM]; HP1b chromo inh: 12%; BAZ2B inh: -3%; JMJD2A Tudor inh: -1%

How did O=C(N/N=C/C(Cl)=C/c1ccccc1)c1ccc2c(c1)OCO2 do in these assays?
Six1-Eya2 inh: -6; G9a inh: 17%[12.7 µM]; HP1b chromo inh: 7%; BAZ2B inh: inconclusive; JMJD2A Tudor inh: -14%

How did Cc1cc(C(=O)COC(=O)CCc2nc3ccccc3s2)c(C)n1C do in these assays?
Six1-Eya2 inh: -12; G9a inh: inconclusive; HP1b chromo inh: -12%; BAZ2B inh: 50µM*; JMJD2A Tudor inh: inconclusive; CtBP-E1A blk: -22

Results for CCCCNC(=O)CN1CCN(c2ccc(NC(=O)c3ccc(OC)cc3)cc2C(=O)O)CC1 ?
G9a inh: -4%[59 µM]; HP1b chromo inh: 16%; BAZ2B inh: -3%; JMJD2A Tudor inh: inconclusive

Results for O=C(COC(=O)c1cc(S(=O)(=O)N2CCOCC2)ccc1F)Nc1cc([N+](=O)[O-])ccc1F ?
Six1-Eya2 inh: 2; HP1b chromo inh: 10%; JMJD2A Tudor inh: -23%; CtBP-E1A blk: 5

What do the screens show for `O=P(c1ccccc1)(c1ccccc1)C(O)c1ccccn1` (stereo not given)?
Six1-Eya2 inh: -17; HP1b chromo inh: 35%; BAZ2B inh: 20µM*; JMJD2A Tudor inh: inconclusive

Results for Cc1ccc(NC(=O)CSc2[nH]c(=O)ncc2C)cc1 ?
G9a inh: 8%[59 µM]; HP1b chromo inh: 23%; BAZ2B inh: 0%; JMJD2A Tudor inh: -7%

What do the screens show for `CC(=O)Nc1cc(-c2ccc(N(C)C)cc2)cn2c(-c3ccc(F)c(Cl)c3)cnc12`?
Six1-Eya2 inh: -17; CtBP-E1A blk: -28

How did COc1ccc([N+](=O)[O-])cc1NC(=O)CS(=O)(=O)c1ccc(C)cc1 do in these assays?
Six1-Eya2 inh: 45; G9a inh: 8%[12.7 µM]; HP1b chromo inh: 36%; BAZ2B inh: -13%; JMJD2A Tudor inh: -15%; CtBP-E1A blk: -12

How did COc1ccc(S(=O)(=O)NC2CCCC2)cc1Cl do in these assays?
Six1-Eya2 inh: 4; G9a inh: 38%; HP1b chromo inh: 37%; BAZ2B inh: -3%; JMJD2A Tudor inh: -1%; CtBP-E1A blk: 7

What do the screens show for `CCn1ccnc1CN(C)Cc1cn(C)nc1-c1ccccc1F`?
Six1-Eya2 inh: 2; G9a inh: inconclusive; HP1b chromo inh: 21%; BAZ2B inh: inconclusive; JMJD2A Tudor inh: -25%; CtBP-E1A blk: -10

How did COc1ccccc1NC(=O)c1ccc(N2CC3CC(C2)c2cccc(=O)n2C3)c(NC(=O)c2ccncc2)c1 (stereo not given) do in these assays?
Six1-Eya2 inh: 3; G9a inh: 16µM*; HP1b chromo inh: 30%; BAZ2B inh: -14%[57.1 µM]; JMJD2A Tudor inh: -12%

Results for CCOc1ccc(/C=N/Nc2ccccc2)cc1 ?
Six1-Eya2 inh: -1; G9a inh: 25µM*; HP1b chromo inh: 28%; BAZ2B inh: -27%; JMJD2A Tudor inh: -30%

Results for CCOC(=O)N1CCN(c2ncnc3c2[nH]c2ccc(OC)cc23)CC1 ?
Six1-Eya2 inh: -12; G9a inh: 15%[2.33 µM]; HP1b chromo inh: 22%; BAZ2B inh: 4%; JMJD2A Tudor inh: -7%; CtBP-E1A blk: -13

What do the screens show for `CCN(CC)c1ccc(/C=N/NC(=O)c2c[nH]c3ccccc23)cc1`?
Six1-Eya2 inh: -24; G9a inh: 8.9µM*; HP1b chromo inh: 3%; BAZ2B inh: inconclusive; JMJD2A Tudor inh: -33%; CtBP-E1A blk: -8

What do the screens show for `CC(=O)c1ccc(N2Cc3ccccc3C2=NC(=O)c2cccs2)cc1`?
Six1-Eya2 inh: -3; G9a inh: -1%[59 µM]; HP1b chromo inh: 16%; BAZ2B inh: -5%; JMJD2A Tudor inh: -16%; CtBP-E1A blk: 0

How did O=C(O)c1cc(=O)c2ccccc2[nH]1 do in these assays?
Six1-Eya2 inh: -9; G9a inh: 10µM*!; HP1b chromo inh: 13%; BAZ2B inh: inconclusive; JMJD2A Tudor inh: inconclusive; CtBP-E1A blk: -12

How did COc1ccc(C(=O)CCN2CCc3cc(OC)c(OC)cc3C2)cc1 do in these assays?
Six1-Eya2 inh: -4; G9a inh: 13µM*; HP1b chromo inh: 25%; BAZ2B inh: -24%; JMJD2A Tudor inh: -16%; CtBP-E1A blk: -7

Results for COc1cc(CN2CCC(C(=O)N3CCCC(C)C3)CC2)cc(Br)c1O (stereo not given) ?
Six1-Eya2 inh: 2; G9a inh: 7.9µM*; HP1b chromo inh: inconclusive; BAZ2B inh: 22µM*; JMJD2A Tudor inh: inconclusive; CtBP-E1A blk: -1

How did CCOC(=O)C1CCN(C(=O)CCc2ccccc2)CC1 do in these assays?
Six1-Eya2 inh: 6; G9a inh: 1%[12.7 µM]; HP1b chromo inh: 63%; BAZ2B inh: -5%; JMJD2A Tudor inh: -5%[11.4 µM]; CtBP-E1A blk: -1

What do the screens show for `Cc1cccc(NC(=O)Cn2nc(C)c3nn(-c4ccc(Cl)cc4)c(C)c3c2=O)c1C`?
G9a inh: 2%[59 µM]; HP1b chromo inh: 27%[57 µM]; BAZ2B inh: 2%; JMJD2A Tudor inh: -14%

What do the screens show for `CCN1CCN(C(=O)Nc2ccccc2OC)CC1`?
Six1-Eya2 inh: 0; G9a inh: 2.2µM*; HP1b chromo inh: inconclusive; BAZ2B inh: 28µM*; JMJD2A Tudor inh: 2.2µM*; CtBP-E1A blk: 2

Results for Cc1cc(O)ccc1-c1cccc2nccn12 ?
Six1-Eya2 inh: -6; CtBP-E1A blk: -7

Results for Cc1ccc(S(=O)(=O)c2nnn3c2nc(NC2CCCCC2)c2sccc23)cc1C ?
G9a inh: 14%[59 µM]; HP1b chromo inh: 46%; BAZ2B inh: -16%; JMJD2A Tudor inh: 0%

What do the screens show for `CC1CCN(C(=O)Nc2ccc3nc(-c4ccco4)c(-c4ccco4)nc3c2)CC1`?
HP1b chromo inh: 11µM*; JMJD2A Tudor inh: 13µM*

Results for COc1cc(CN2CCN(c3ccccc3C)CC2)cc([N+](=O)[O-])c1O ?
Six1-Eya2 inh: -6; G9a inh: 79µM*; HP1b chromo inh: inconclusive; BAZ2B inh: inconclusive; JMJD2A Tudor inh: 4µM*; CtBP-E1A blk: -5
